Source: PubChem BioAssay
Compounds with a hit are over-represented: about 12% of the library has one in this group of screens.
NS1 inh: influenza NS1 inhibition; 270,000 compounds, 0.4% hits; Potency, µM (top dose mostly 46.1 µM); AID 2326; calls by dose curve; note: actives are rising curves; nearly all actives have a fitted effect of over 50% in size
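In this qHTS, NS1 from influenza A is expressed in budding yeast, where it slows growth. Cells are switched from glucose to 2% galactose medium (pH 6.0, -URA), treated with compound, and growth recovery is read at OD600.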
Pf growth 48h: inhibits P. falciparum growth in the first generation, 48 h | Potency, µM (series often up to 28.7 µM), most hits filed as inhibitors | 310,000 compounds, 5.9% hits | P. falciparum luciferase growth in erythrocytes, 48 h
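A one-generation exposure of luciferase-tagged malaria parasites in RPMI 1640/Albumax erythrocyte culture, 37 C and 5% CO2. Inhibition is inferred from decreased luminescence after adding detection reagent.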
Pf growth 96h: inhibits malaria parasite growth, 96 h | P. falciparum luciferase reporter growth, 96 h | Potency, µM (doses to about 28.7 µM), most hits filed as inhibitors | 320,000 compounds, 6.9% hits | AID 504834
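Infected RBCs, 2% Hct / 0.05% parasitemia final; luciferase-reporter P. falciparum; cpd 96 h, 37 C, 5% CO2; luciferase detection reagent; luminescence.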
SARS PLP yeast: inhibitors of SARS-CoV papain-like protease in yeast; 330,000 compounds, 0.19% hits; S. cerevisiae expressing SARS-CoV PLpro, growth rescue; Potency, µM (top dose mostly 32.9 µM), hits mostly activators; calls by dose curve; note: nearly all actives have a fitted effect of over 55% in size
HCV inhibitor: HCV inhibition. Huh7.5.1 HCVcc-Cre infection, luciferase reporter, 44 h. Potency, µM (titrated, usually from 41.8 µM), actives largely listed as inhibitors. 340,000 compounds, 3.4% hits
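Seed cells (1,000/well) for 4 h; treat with compound and infect with HCVcc-Cre, moi about 0.5. Incubate 44 h, then detect luciferase activity.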
AMA1 RON2 block: inhibitors of Plasmodium falciparum AMA1-RON2 interaction. AlphaScreen AMA1-biotinylated RON2 peptide binding. Potency, µM (series often up to 58.2 µM), usual class: inhibitors. 360,000 compounds, 0.2% hits; note: nearly all actives have a fitted effect of over 45% in size
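AMA1 (3D7) with his tag at 25 nM final met compounds first, then biotinylated RON2 peptide at 25 nM; detection used donor plus acceptor beads, 10 µg/mL apiece, read by AlphaScreen after 30 min at room temperature.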
NS1 inh valid: influenza NS1 function inhibition validation. influenza NS1 function cell assay, 15-point titration. 1,400 tested, under 10 active. activity change, negative = inhibition, % at 32.9 µM. shares compounds with NS1 inh. AID 492980; calls by dose curve
PR8 titer: influenza virus titer reduction, NS1 project. virus titer (log TCID50), log10 TCID50 at 5 µM. shares compounds with NS1 inh. 95 compounds, 30% hits. MDCK infected influenza A/PR/8/34, virus titer TCID50; hits give low values; call rule not given here
Of the large screens only hits and unclear results are named; the others gave an inactive call (follow-up assays come after a bar, where shown). Unless noted, calls come from the whole dose curve; as a rule, active = well fitted curve in the direction sought with a large enough effect; inconclusive = small, poorly fitted or top-dose-only effect, or another doubt; inactive = no such curve, though single readings can be large; an effect the other way counts as inactive or inconclusive.

Cc1nnc(SCc2cc(=O)oc3ccc4ccccc4c23)n1Cc1ccccc1	none
O=C(NCCCNC(=O)c1cccnc1)c1ccc(Cl)cc1	none
O=C(CSc1cn(CC(=O)N2CCOCC2)c2ccccc12)N1CCOCC1	NS1 inh inconclusive, Pf growth 96h inconclusive | NS1 inh valid inactive
CS(=O)(=O)N(CC(=O)NN=C1CCCCCC1)c1ccc(Oc2ccccc2)cc1	HCV inhibitor inconclusive (no result: NS1 inh)
Cc1cc(C(=O)N[C@@H](c2ccccc2)[C@]2(C)C[C@H]2[C@@H](C)C(=O)Nc2ccc3ccccc3c2)no1	NS1 inh 11.2µM, Pf growth 96h inconclusive, SARS PLP yeast inconclusive | NS1 inh valid inactive
CCOC(=O)C1=C(c2ccccc2)NC(SCC(=O)Nc2cccc(C)c2)=C(C#N)C1c1ccco1 (stereo unspecified)	NS1 inh inconclusive, Pf growth 48h 9.28µM, HCV inhibitor inconclusive | NS1 inh valid inactive
COC(=O)C1=C(c2ccc(OCc3ccccc3)cc2)C[C@@H]2CC[C@H]1N2C(=O)NCc1ccc(OC)cc1	none (no result: NS1 inh, Pf growth 48h, Pf growth 96h, SARS PLP yeast, HCV inhibitor)
COc1ccc(NC(=O)C/C(C)=N/NC(=O)c2cccs2)c([N+](=O)[O-])c1	Pf growth 96h inconclusive
O=C(c1cccs1)N1CCC2(O)CCCCC2C1c1ccc(F)cc1 (stereo unspecified)	none
CC1(C)Cc2c(C#N)c(N3CCN(C(=O)c4ccco4)CC3)nc(-c3ccco3)c2CS1	NS1 inh 7.94µM, Pf growth 48h 4.65µM, Pf growth 96h inconclusive, HCV inhibitor 8.91µM, AMA1 RON2 block inconclusive | NS1 inh valid inactive
O=C(/C=C/c1ccco1)NC(=S)Nc1cc(-c2nc3ccccc3s2)ccc1Cl	NS1 inh 10µM | NS1 inh valid inactive
COc1ccccc1C(=O)NCC(=O)OCC(=O)Nc1ccc2[nH]c(=O)[nH]c2c1	none (no result: NS1 inh)
Cc1cc(N2CCOCC2)nc2ccc(NC(=O)CCC(=O)N3CCC(C)CC3)cc12	NS1 inh 5.62µM | NS1 inh valid inconclusive
CCS(=O)(=O)Nc1ccc2c(c1)N(C(C)=O)c1ccccc1CC2	none (no result: Pf growth 96h)
O=C(CN1CCN(S(=O)(=O)c2ccc(C(F)(F)F)cc2)CC1)N1CCNC1=O	Pf growth 96h inconclusive (no result: NS1 inh)
CCc1ccc(Nc2nnc(SCC(=O)Nc3cccc(S(=O)(=O)NC4=NCCCCC4)c3)s2)cc1	NS1 inh 11.2µM, Pf growth 96h inconclusive, HCV inhibitor inconclusive | NS1 inh valid inactive
O=C(Cc1c[nH]c2ccccc12)NCc1ccccc1F	none
CC(=O)Nc1ccc(-c2csc(NCc3ccccc3)n2)cc1	HCV inhibitor inconclusive
O=C(CN(c1ccccc1)S(=O)(=O)c1ccccc1[N+](=O)[O-])NN=C1CCCCCCC1	NS1 inh 1.26µM, Pf growth 48h inconclusive | NS1 inh valid inconclusive
c1ccc(C2c3c(ccc4ccccc34)Oc3ncn4nc(-c5ccco5)nc4c32)cc1 (stereo unspecified)	Pf growth 96h inconclusive, HCV inhibitor inconclusive
O=C(CSc1nc(-c2ccccc2)c(-c2ccccc2)[nH]1)N1CCN(S(=O)(=O)c2ccccc2)CC1	NS1 inh 3.55µM, Pf growth 96h inconclusive, HCV inhibitor inconclusive (no result: Pf growth 48h) | NS1 inh valid inactive
COc1ccc(-c2cn[nH]c2N)c(OC)c1	NS1 inh 8.91µM, Pf growth 48h inconclusive (no result: Pf growth 96h) | NS1 inh valid inactive
CCC(Sc1nc2ncccc2[nH]1)C(=O)NCCc1ccccc1 (stereo unspecified)	none
CCC1Oc2ccc(C)cc2N(CC(=O)NCCCN2CCCCC2C)C1=O (stereo unspecified)	NS1 inh inconclusive | NS1 inh valid inactive
COc1ccc(-c2cc(C(=O)OCC(=O)c3ccc(C)c([N+](=O)[O-])c3)c3ccccc3n2)cc1	NS1 inh inconclusive, HCV inhibitor inconclusive | NS1 inh valid inactive
Cc1nccn1CCCNC(=O)C1CCC(=O)N(Cc2ccccc2F)C1 (stereo unspecified)	none
C/C(=N\NC(=O)C1CCCC1)c1ccc(Cl)cc1	NS1 inh inconclusive | NS1 inh valid inactive
CC(C)=CCc1cc(-c2oc3cc(O)cc(O)c3c(=O)c2O)ccc1O	HCV inhibitor inconclusive (no result: NS1 inh, Pf growth 48h, Pf growth 96h, SARS PLP yeast)
O=C(CSc1nnc(-c2ccccc2)n1C1CCCCC1)Nc1ccc(S(=O)(=O)Nc2ccccn2)cc1	NS1 inh inconclusive | NS1 inh valid inactive
OCc1nc2ccccc2n1Cc1c(F)cccc1Cl	none
O=C1C2CCCN2C(c2ccco2)N1c1ccc(F)cc1 (stereo unspecified)	none (no result: NS1 inh)
CC1CC(C)CN(S(=O)(=O)N2CCC(C(=O)NCCc3ccccc3)CC2)C1 (stereo unspecified)	NS1 inh inconclusive | NS1 inh valid inactive
C=CCN1CCc2cccc3c2C1Cc1ccc(O)c(O)c1-3 (stereo unspecified)	NS1 inh 11.2µM (no result: Pf growth 48h, Pf growth 96h, SARS PLP yeast, HCV inhibitor, AMA1 RON2 block) | NS1 inh valid inactive
CCOC(=O)C1=C(c2ccccc2)NC(SCC(=O)Nc2ccc(C)cc2)=C(C#N)C1c1ccco1 (stereo unspecified)	Pf growth 48h inconclusive, HCV inhibitor inconclusive (no result: Pf growth 96h, SARS PLP yeast)
CC(=O)Nc1ccc(S(=O)(=O)Oc2ccc(C(=S)N3CCC(O)CC3)cc2)cc1	NS1 inh inconclusive, HCV inhibitor inconclusive | NS1 inh valid inactive
Cc1ccc(NC(=S)NNc2ccc([N+](=O)[O-])cc2S(=O)(=O)Nc2ccccc2C(=O)O)cc1C	NS1 inh 12.6µM | NS1 inh valid inactive
COc1cc(S(=O)(=O)NCc2ccccn2)ccc1Cl	none
CC(C)Oc1ccc(S(=O)(=O)N2CCOCC2)cc1NC(=O)c1ccc(Cl)c(S(=O)(=O)N2CCOCC2)c1	none (no result: NS1 inh, Pf growth 48h, Pf growth 96h, SARS PLP yeast, HCV inhibitor)
COC(=O)c1ccccc1NC(=S)N(Cc1ccc2c(c1)OCO2)Cc1cc2cc(C)ccc2[nH]c1=O	NS1 inh 11.2µM, Pf growth 48h inconclusive, HCV inhibitor inconclusive | NS1 inh valid inconclusive
O=S(=O)(Nc1ccc(O)c(Sc2nc3ccccc3s2)c1)c1cccc2ccccc12	NS1 inh 20µM, Pf growth 96h inconclusive, SARS PLP yeast inconclusive, HCV inhibitor inconclusive | NS1 inh valid inactive
